Source: PubChem BioAssay
A selection follows.
aSyn UTR act: Activators working through SNCA 5'UTR binding (MLPCN); alpha-synuclein 5'UTR reporter, activators screen; activity score, % (tested at 7.5 µM), hits read low; hit rate 7.1% among 300,000; AID 1814; in the data active = activity score below about -60%
The depositor's hits bear a star.

SMILES	aSyn UTR act
Oc1ccccc1-c1cc(-c2ccccc2)no1	-133*
C/C(=N\NC(=O)c1ccn(C)n1)c1ccc(NC(=O)c2cccc(F)c2)cc1	-86*
O=C(Nc1cccc(Cl)c1)OCCOc1ccccc1	-140*
CCc1ccc(Nc2ncccc2C#N)cc1	-68*
COc1cccc([C@@H]2Oc3ccc(OC)cc3C(=O)[C@H]2OC(=O)NCc2ccc3c(c2)OCO3)c1	-137*
COc1cccc(Nc2ncnc3sc(C)cc23)c1	-126*
COc1cc(N)ccc1NC(=O)c1cc2ccccc2o1	-136*
CC(C)Oc1ccc(C2c3c(oc4ccccc4c3=O)C(=O)N2CCCN2CCOCC2)cc1 (stereo not drawn)	-76*
COc1ccccc1N1CCN(S(=O)(=O)CCNC(=O)c2cc(OC)c(OC)c(OC)c2)CC1	61
COC(=O)c1ccc(CO/N=C2\CCCc3nonc32)cc1	-122*
COc1ccc(CCn2c(=N)c(C(=O)NC3CCCC3)cc3c(=O)n4ccccc4nc32)cc1OC	-62*
O=C(Nc1nc2ccccc2s1)c1ccc(OCC2CCCO2)cc1 (stereo not drawn)	-89*
CCCc1ccc2oc(C(=O)NCCCN3CCOCC3)c(C)c2c1	-96*
N/C(=N\OC(=O)c1ccc2ccccc2c1)c1ccc(Br)cc1	-103*
COc1cc(SC)ccc1C(=O)Nc1ccccc1	-184*
Cc1[nH]n(C(N)=S)c(=O)c1N=Nc1ccc2ccccc2c1	-147*
O=C(Nc1ccc2[nH]c(=S)sc2c1)c1ccccc1	-138*
Cc1nc2oc3ccc(Cl)cc3c(=O)c2cc1C(=O)O	-62*
CCOC(=O)CNc1c(-c2ccc(O)cc2)nc2ccc(Cl)cn12	-68*
C#C[C@]1(O)CC[C@H]2[C@@H]3CCc4cc(OC5CCCC5)ccc4[C@H]3CC[C@@]21C	-75*
NC(=O)c1ccccc1NC(=O)c1ccc2c(c1)OCO2	-152*
O=C(NN=C1CCCC1)c1ccn[nH]1	-77*
CNC(=O)c1ccc(-c2cc(C(F)(F)F)nn2C)s1	-142*
CC(C)N1CN=C(Nc2nc3ccccc3o2)NC1	-70*
COC(=O)Cn1c(C)nc2c(sc3nc(C)cc(C)c32)c1=O	-76*
SMILES	aSyn UTR act
COc1ccc(NC(=O)CSc2ccccn2)cc1	-79*
O=S(=O)(Nc1ccc(-c2nc3cccnc3s2)cc1)c1cccs1	-89*
CSC(=S)N/N=C/c1ccc(N(C)C)cc1	-96*
CCc1ccc(NC(=O)C(=O)c2cn(CC(=O)N3CCCCC3)c3ccccc23)cc1	-70*
COc1cc(-c2nc3ccccc3s2)ccc1O	-222*
Cc1ccc(C(=O)N/N=C\c2ccc(-c3ccc(Cl)c(Cl)c3)o2)cn1	-66*
Cc1cccc(OCC(=O)Nc2sc3c(c2C#N)CCC3)c1	-100*
CN(C(=O)/C=C/c1ccc2c(c1)OCO2)c1ccccc1	-89*
COc1ccc(NC(=S)N2CCc3ccccc3C2)cc1	-82*
COc1ccc(Oc2ccc(C(F)(F)F)cc2N)cc1	-68*
Cc1ccc2c(CN3CCC(C)CC3)cc(=O)oc2c1	-150*
CCNC(=S)N/N=C/c1cn(Cc2ccccc2F)c2ccccc12	52
Cc1ccc(CSC2=Nc3ccccc3C3=NC(CC(=O)NCc4ccco4)C(=O)N23)cc1 (stereo not drawn)	-73*
Cc1c(OCc2ccccc2)cccc1OCc1ccccc1	-71*
O=C(O)c1ccc2c(=O)n3c(nc2c1)/C(=C/c1ccc(F)cc1)CC3	-73*
CCC(C)(C)NC(=O)C(c1ccncc1)N(C(=O)c1sc(C)nc1C)c1ccc(C)cc1 (stereo not drawn)	-62*
COc1ccc(CCC(=O)NCCS(=O)(=O)N2CCN(c3ccccc3OC)CC2)cc1	-112*
COc1cccc(OCc2cc(C(=O)N(C)Cc3nc(C)cs3)no2)c1	-112*
O=C(Nc1nc(COc2ccccc2)cs1)C1CCC1	-103*
C#CCOCCOCCOCCNc1nc(N2CCN(C(=O)CCCCCCCCCCNC(=O)[C@H](CCCCN)n3cc(C[C@@H](C)CC)nn3)CC2)nc(N2CCN(C(=O)CCCCCCCCCCNC(=O)[C@H](CCCCN)n3cc(C[C@@H](C)CC)nn3)CC2)n1	107
CC(=O)N1CCn2c3ccc(C)cc3c3cccc1c32	-83*
COc1ccc(NC(=O)C(=O)c2cn(CC(=O)N3CCCC3)c3ccccc23)cc1	105
O=C(c1cc(-c2ccc(Cl)cc2)on1)N1CCCCCC1	-148*
O=[N+]([O-])c1ccc(O)c(/C=N/n2cnc3ccccc32)c1	-67*
COc1ccc(-c2cc(=NC(CC(C)C)C(=O)O)c3cc(C)ccc3o2)cc1 (stereo not drawn)	-153*
SMILES	aSyn UTR act
O=C(NCc1ccco1)C(=O)NCc1ccccc1Cl	-71*
CC(=O)c1ccc(N2CCN(c3ncccn3)CC2)cc1	-125*
COc1cc(/C=C/c2ccc3cccc(O)c3n2)cc(Br)c1OC	-81*
COc1ccc(-c2oc3ccccc3c(=O)c2OC(C)=O)cc1	-174*
c1ccc(SCc2nc(-c3cccnc3)no2)cc1	-103*
CN(C)S(=O)(=O)c1cccc(NC(=O)c2cc3ccccc3o2)c1	-122*
CCOC(=O)c1cc2cc(OC)ccc2[nH]1	-147*
CCc1c(C(=O)NC2CCCc3ccccc32)[nH]c(C)c1C(C)=O (stereo not drawn)	64
COc1cc(NC(=O)c2cc3nc(C)cc(C)n3n2)c(OC)cc1Cl	-214*
C=CCn1c(C)csc1=Nc1ccc(C(C)=O)cc1	-99*
